HT1080-NT tox: qHTS for induction of synthetic lethality in tumor cells producing 2HG: qHTS for the HT-1080-NT fibrosarcoma cell line; 360,000 tested, 1.6% active; AID 686970, 2013; HT-1080-NT fibrosarcoma viability, CellTiter-Glo ATP luminescence, 48 h; Potency, µM (top dose mostly 46.1 µM), actives largely listed as cytotoxic;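 also: NT is the 2HG producing partner of a matched IDH1 knockdown line; nearly all actives have a fitted effect of over 55% in size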
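750 cells/well, RPMI + 5% FBS; 2 h settle, compound pin-transfer, 48 h at 37 degrees C. CellTiter-Glo 10 min RT, luminescence. Normalized to DMSO and media-only wells.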
HT1080 IDH1KD tx: qHTS for induction of synthetic lethality in tumor cells producing 2HG: qHTS for the HT-1080-IDH1KD cell line; HT-1080 IDH1 knockdown viability, ATP luminescence, 48 h; AID 686971, 2013; 360,000 tested, 2% active; Potency, µM (top dose mostly 46.1 µM), hits mostly cytotoxic
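% activity derives from luminescence (CellTiter-Glo), normalised to DMSO and no-cell wells. HT-1080-IDH1KD cells, 750/well, had 48 h compound exposure at 37 °C.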
DT40 TDP1 CPT: qHTS for Inhibitors of human tyrosyl-DNA phosphodiesterase 1 (TDP1): qHTS in cells in presence of CPT | Potency, µM (highest dose often 46.2 µM), most hits filed as inhibitors | chicken DT40 Tdp1-/-;hTDP1 cells + 20 nM CPT, ATP luminescence, 48 h | 420,000 tested, 12% active; also: nearly all actives have a fitted effect of over 55% in size
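Cell growth measured by CellTiter-Glo luminescence after a minimum 48 h, 37 C compound exposure with 20 nM CPT in Tdp1-knockout DT40 cells stably expressing hTDP1, seeded 400/well; qHTS titration format.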
IL1B secr inh: qHTS for Inhibitors of Inflammasome Signaling: IL-1-beta AlphaLISA Primary Screen; THP-1 LPS/ATP IL-1B secretion, AlphaLISA, 16 h; stronger effect = lower value; activity change, % at 57.5 µM; 360,000 tested, 4.7% active; AID 743279, 2014; in the data active = activity change below about -50%; inconclusive = mostly about -30% to -49%
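THP-1 cells pretreated 1 hr with compounds (up to 57.5 uM final), then stimulated with LPS (250 ng/mL final) plus ATP (1.25 mM final); secreted IL-1B measured by AlphaLISA after 16 hr, decreased signal indicating inhibition.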
DT40 TDP1 no CPT: qHTS for Inhibitors of human tyrosyl-DNA phosphodiesterase 1 (TDP1): qHTS in cells in absence of CPT; Potency, µM (highest dose often 46.2 µM), hits mostly inhibitors; 420,000 tested, 15% active; AID 686978, 2013; DT40 Tdp1-/- hTDP1 cells, no CPT, ATP luminescence, 48 h; also: nearly all actives have a fitted effect of over 55% in size
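Growth kinetics read by CellTiter-Glo luminescence after ≥48 hr at 37 °C. Cells: DT40 Tdp1-/- stably carrying human TDP1, 400 per well, compound exposure in the absence of CPT (DMSO vehicle).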
Of the large screens only hits and unclear results are named; the others gave an inactive call. The list is not random: actives were taken first. Their share in the collection is about 19%. Unless noted, calls follow the shape of the dose curve; as a rule, active = well fitted curve in the direction sought with a large enough effect; inconclusive = small, poorly fitted or top-dose-only effect, or another doubt; inactive = no such curve, though single readings can be large; an effect the other way counts as inactive or inconclusive.

COc1ccc(-c2cc(C)no2)cc1S(=O)(=O)N1CCN(c2ccccc2F)CC1	DT40 TDP1 CPT inconclusive, DT40 TDP1 no CPT inconclusive
O=c1oc2cc(Br)ccc2n1CSC1=NCCS1	DT40 TDP1 CPT 20.6µM, IL1B secr inh -65.5, DT40 TDP1 no CPT 18.4µM
CCn1cc(S(=O)(=O)c2ccccc2)c(=O)c2cc(C)ccc21	none (no result: HT1080-NT tox, HT1080 IDH1KD tx, IL1B secr inh)
CC(C)(C)c1ccc(OCC(O)CN2CCc3ccccc3C2)cc1 (configuration not stated)	HT1080-NT tox inconclusive, HT1080 IDH1KD tx inconclusive, DT40 TDP1 CPT 8.2µM, DT40 TDP1 no CPT 16µM
COc1ccc(NC(=O)CCn2c(=O)c3cccn3c3cccnc32)c(OC)c1	DT40 TDP1 CPT inconclusive, DT40 TDP1 no CPT 15µM (no result: HT1080-NT tox, HT1080 IDH1KD tx, IL1B secr inh)
COc1ccc(OC)c(CCNC(=O)c2ccc(CS(=O)Cc3ccc(Cl)cc3)o2)c1 (configuration not stated)	DT40 TDP1 CPT 23µM, IL1B secr inh inconclusive, DT40 TDP1 no CPT inconclusive
S=C(NCc1ccccc1)Nc1cccc2ccccc12	DT40 TDP1 CPT 18µM, DT40 TDP1 no CPT 18µM
N#C/C(=C(/O)c1ccc(F)cc1)c1nc2ccccc2s1	DT40 TDP1 CPT 18.4µM, DT40 TDP1 no CPT 23.1µM
CCOc1cccc2sc(Nc3nc4ccc(NC(C)=O)cc4s3)nc12	HT1080-NT tox inconclusive, HT1080 IDH1KD tx inconclusive, DT40 TDP1 CPT 18µM, IL1B secr inh inconclusive, DT40 TDP1 no CPT inconclusive
COc1cc(C)ccc1OCCCOc1ccccc1Cl	DT40 TDP1 CPT inconclusive, DT40 TDP1 no CPT inconclusive
COc1ccc(OC)c(Nc2nc(NCCO)c3ccccc3n2)c1	HT1080 IDH1KD tx inconclusive, DT40 TDP1 CPT inconclusive, IL1B secr inh -89, DT40 TDP1 no CPT 16µM
Cc1ccc(C(=O)NCC(=O)OCC(=O)NCCc2ccccc2)s1	DT40 TDP1 CPT inconclusive, DT40 TDP1 no CPT inconclusive
CCc1cccc(C)c1NC(=O)CN(C)Cc1cccc(F)c1	DT40 TDP1 CPT inconclusive, DT40 TDP1 no CPT 16µM
COc1cc(NC(=O)c2sc(C)nc2C)c(OC)cc1NC(=O)c1ccccc1	DT40 TDP1 CPT inconclusive, DT40 TDP1 no CPT 16µM
S=C(NCCSCc1ccc(Cl)cc1)Nc1ccccc1	DT40 TDP1 CPT inconclusive, IL1B secr inh inconclusive, DT40 TDP1 no CPT inconclusive
COc1ccc(-c2cc(C(F)(F)F)n3ncc(C(=O)NCC4CCCO4)c3n2)cc1 (configuration not stated)	DT40 TDP1 CPT inconclusive, DT40 TDP1 no CPT inconclusive
CSc1nc(C(=O)N2CCCC(N3CCN(c4ccccc4C)CC3)C2)cs1 (configuration not stated)	DT40 TDP1 CPT 21µM, DT40 TDP1 no CPT 18µM
O=C(COC(=O)Cc1ccccc1F)NCc1ccccc1Cl	none
Cc1ccc(C)c(NC(=O)CSc2nc(=O)n(CCN3CCOCC3)c3c2CCC3)c1	none (no result: HT1080-NT tox, HT1080 IDH1KD tx, IL1B secr inh)
CC(=O)NCCn1c(SCC#N)nc2ccccc2c1=O	none
CSc1nc(C)c2c(n1)N(c1ccc(F)cc1)CC2	DT40 TDP1 no CPT inconclusive
CCN(CC)C(=O)c1ccc2c(=O)n(CCOC)c(=S)[nH]c2c1	DT40 TDP1 CPT inconclusive, DT40 TDP1 no CPT inconclusive
Cc1nc2c(=O)n(-c3ccc(F)cc3F)nc(C)c2s1	none
Cc1ccc(C(O)CCc2ccc(N)cc2)cc1 (configuration not stated)	none
Cc1ccccc1NC(=O)c1ccc(NC(=O)C2CC(=O)OC23CCCCC3)cc1 (configuration not stated)	none
CC(=O)Nc1ccc(NC(=O)c2ccccc2Br)cc1	none
